Screening results deposited in PubChem by National Center for Advancing Translational Sciences (NCATS).
IL-1B inflam inh: inhibitors of inflammasome signaling (IL-1 beta secretion); THP-1 LPS/ATP IL-1B secretion, AlphaLISA, 16 h; active compounds read low; activity change, % at 57.5 µM; actives 4.7% (n = 360,000); in the data active = activity change below about -50%; inconclusive = mostly about -30% to -49%
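THP-1 cells pretreated 1 hr with compounds (up to 57.5 uM final), then stimulated with LPS (250 ng/mL final) plus ATP (1.25 mM final); secreted IL-1B measured by AlphaLISA after 16 hr, decreased signal indicating inhibition.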
ClpP mod: qHTS Assay for Activators of ClpP; ATP-dependent Clp protease proteolytic subunit (Bacillus subtilis (strain 168)), P80244; actives 1.9% (n = 340,000); purified B. subtilis ClpP, FRET peptide cleavage, 20 min; Potency, µM (doses to about 57.5 µM); active = well fitted falling curve with a large enough effect; inconclusive = small, poorly fitted or top-dose-only effect; inactive = no such curve, though single readings can be large or run the other way; also: the source files actives as falling curves though it sought activators and does not explain the sign; nearly all actives have a fitted effect of over 65% in size
Target sequence (P80244 whole entry, looked up): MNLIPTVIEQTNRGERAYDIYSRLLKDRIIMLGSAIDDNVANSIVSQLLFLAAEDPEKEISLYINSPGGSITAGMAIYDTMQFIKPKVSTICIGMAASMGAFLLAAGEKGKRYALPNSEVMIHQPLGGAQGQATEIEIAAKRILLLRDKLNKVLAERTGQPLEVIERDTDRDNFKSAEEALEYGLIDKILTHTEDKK
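Purified B. subtilis ClpP, 10 microg/mL final in Tris/HCl pH8 with KCl, BSA, glycerol and Tween-20, cleaved an Abz/nitrotyrosine-quenched decapeptide. Fluorescence (ex 320, em 430) was read at 0 and 20 min at room temperature. Delta was normalized to 5.8 microM ADEP and DMSO/no-enzyme controls.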
DRD3 antagonist: antagonists of human D3 dopamine receptor. D3R cells, DiscoveRx beta-arrestin luminescence, antagonist mode; active compounds read low. actives 2.5% (n = 360,000). P35462. max response, negative = inhibition, %; in the data active = max response below about -50%; inconclusive = no clear call, values can overlap the other calls
Target sequence (P35462 whole entry, looked up): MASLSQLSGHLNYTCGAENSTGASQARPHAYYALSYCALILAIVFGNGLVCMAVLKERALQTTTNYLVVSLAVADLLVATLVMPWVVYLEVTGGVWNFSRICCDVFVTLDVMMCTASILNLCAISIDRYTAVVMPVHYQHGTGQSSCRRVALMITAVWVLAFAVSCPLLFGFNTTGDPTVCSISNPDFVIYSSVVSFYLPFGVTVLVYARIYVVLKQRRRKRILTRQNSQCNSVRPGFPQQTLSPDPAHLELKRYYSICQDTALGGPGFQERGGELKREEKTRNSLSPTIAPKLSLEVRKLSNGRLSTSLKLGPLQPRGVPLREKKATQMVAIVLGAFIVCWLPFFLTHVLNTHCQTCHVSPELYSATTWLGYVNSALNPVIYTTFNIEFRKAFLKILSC
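Cells plated overnight at 1500 cells/well, then exposed to library compounds with dopamine controls for 90 minutes at 37 degrees C. DiscoveRx reagent added for 30–60 minutes at room temperature; luminescence read, quantitative HTS format.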
DRD3 agonist: agonists of human D3 dopamine receptor | P35462 | D3R DiscoveRx beta-arrestin cells, luminescence, 90 min | max activation, % | actives 0.58% (n = 410,000); in the data active = max activation above about 30%
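Agonist mode: compounds and dopamine controls were applied to plated cells for 90 min at 37 degrees C after an overnight attachment at 1500 cells/well. Luminescent read-out followed 30 - 60 minutes at room temperature with DiscoveRx detection reagent.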
TDP1 cell CPT: DT40-hTDP1 cell growth loss with CPT | chicken DT40 Tdp1-/-;hTDP1 cells + 20 nM CPT, ATP luminescence, 48 h | actives 12% (n = 420,000) | AID 686979 | Potency, µM (top dose mostly 46.2 µM), usual class: inhibitors; also: nearly all actives have a fitted effect of over 55% in size
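Cell growth measured by CellTiter-Glo luminescence after a minimum 48 h, 37 C compound exposure with 20 nM CPT in Tdp1-knockout DT40 cells stably expressing hTDP1, seeded 400/well; qHTS titration format.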
DT40 TDP1 no CPT: qHTS for Inhibitors of human tyrosyl-DNA phosphodiesterase 1 (TDP1): qHTS in cells in absence of CPT; AID 686978, 2013; DT40 Tdp1-/- hTDP1 cells, no CPT, ATP luminescence, 48 h; actives 15% (n = 420,000); Potency, µM (series often up to 46.2 µM), most hits filed as inhibitors; also: nearly all actives have a fitted effect of over 55% in size
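A cellular qHTS used chicken DT40 cells lacking endogenous Tdp1 but carrying stably transfected human TDP1. Compounds were applied without camptothecin, and cell growth kinetics were judged by ATP-dependent luminescence after ≥48 hr.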
Numbers stand for hits; 0 = inactive; ? = inconclusive; - = no result given. An excerpt weighted towards active compounds, which were near 21% of everything screened. Unless noted, calls follow the shape of the dose curve; as a rule, active = well fitted inhibition curve with a large enough effect; inconclusive = small, poorly fitted or top-dose-only effect; inactive = flat fitted curve, though single readings scatter.

SMILES	IL-1B inflam inh	ClpP mod	DRD3 antagonist	DRD3 agonist	TDP1 cell CPT	DT40 TDP1 no CPT
CCc1nc2ccc(C(=O)N3CCN(S(=O)(=O)CC)CC3)cn2c1N(C)CCC(C)C	0	0	0	0	?	?
C=CCn1c(SCC(=O)c2c(N)n(C)c(=O)n(C)c2=O)nc2sc(C)c(C)c2c1=O	0	0	0	0	0	?
COc1ccc(-n2c(/C=C/c3c(C)[nH]c4ccccc34)nc3ccccc3c2=O)cc1	-	0	-	0	?	?
O=C1CN(/N=C/c2ccc([N+](=O)[O-])o2)C(=O)N1	0	0	0	0	21µM	16µM
Cc1c(C)c2cccnc2c2ncccc12	0	0	-103	0	1.8µM	1.5µM
O=C(O)C(O)c1ccccc1 (centres undefined)	0	0	0	0	0	0
CCCCNC(=O)c1sc2ncnc(N3CCc4ccccc4C3)c2c1C	0	?	0	0	14.6µM	8.2µM
O=c1c(-c2ccccc2)nc2ccccc2n1C(c1ccccc1)c1nc2ccccc2[nH]1 (centres undefined)	-53	0	0	0	0	0
COc1cccc(NC(=O)CN2C(=O)NC3(CCCc4ccccc43)C2=O)c1 (centres undefined)	0	0	0	0	0	0
CCOC(=O)c1[nH]c2ccccc2c1NC(=O)C1CCCCC1	0	?	0	0	0	0
CCOC(=O)c1c(C)[nH]c(C)c1S(=O)(=O)N1CCC(C(=O)Nc2ccccc2CC)CC1	-	0	-	0	?	?
C=CCN1C(c2ccccc2)=CS/C1=C(/C#N)c1nnc(N2CCOCC2)n1-c1ccccc1	0	0	0	0	18µM	15µM
CCCc1nc(NCc2ccncc2)c2nnn(Cc3ccccc3F)c2n1	0	0	0	0	?	15µM
O=C(C[C@H]1C/C=C\CC[C@@H](Cc2ccc(F)cc2)C(=O)O[C@H](c2ccccc2)CNC1=O)N[C@H](CO)Cc1ccccc1	0	0	0	0	18µM	15µM
COc1ccc(-c2nc3cnc(OCc4ccccc4)nc3n(CCC#N)c2=O)cc1	-	-	-	-	0	0
O=C(Nc1ccccc1)c1cc2c(=O)c3ccccc3oc2nc1C(F)(F)F	0	0	0	0	0	0
Cc1nnc2ccc(Oc3ccc(-c4ccccc4)cc3)nn12	0	0	0	0	13µM	?
COc1ccccc1NS(=O)(=O)c1cccc(C(=O)N/N=C/c2ccccc2OCC(=O)O)c1	0	-	0	0	0	0
Cc1ccc(S(=O)(=O)N(CC(O)Cn2c3ccccc3c3ccccc32)c2cccc(C(N)=O)c2)cc1 (centres undefined)	-	?	-	0	-	-
C=CCn1c(SCC(=O)Nc2sccc2C(N)=O)nc2sc(CC)cc2c1=O	0	0	0	35	?	26µM
Cc1cc(C)cc(N(C(=O)c2csnn2)C(C(=O)NC2CCCC2)c2cccnc2)c1 (centres undefined)	0	0	0	0	0	0
O=[N+]([O-])c1cccc(-c2c(-c3ccccc3)ncc3cc(F)ccc23)c1	0	0	0	0	8.2µM	21µM
O=[N+]([O-])c1ccc(N2CCN(Cc3ccccc3)CC2)nc1	0	-	0	0	?	?
COc1ccc(-n2sc3ccccc3c2=O)cc1	-106	0	0	0	3.7µM	2.9µM
O=[N+]([O-])c1ccc(S(=O)(=O)N2CCN(Cc3ccco3)CC2)cc1	0	-	?	0	0	?
SMILES	IL-1B inflam inh	ClpP mod	DRD3 antagonist	DRD3 agonist	TDP1 cell CPT	DT40 TDP1 no CPT
CC[C@H](C)[C@H]1CNC(=S)N1CC1CCN(CCCC2CCCC2)CC1	0	0	-77.8	0	?	?
COC(=O)C(NC(=O)CNS(=O)(=O)c1ccc(Br)cc1)c1ccccc1 (centres undefined)	0	-	0	0	?	?
COC(=O)c1c(C)oc2ccc(N(C(=O)c3ccncc3)S(=O)(=O)c3ccc(C)cc3)cc12	0	0	0	0	3.7µM	2.1µM
Cc1ccc(-n2c(SCc3ccccc3)nc3c([nH]c4ccccc43)c2=O)cc1	-	0	-	0	0	0
CCNC(=O)N1CCOCC1	0	0	0	0	0	6.31µM
O=C(Nc1cccc2c1CCCC2)c1cc(C2CCCCN2C(=O)CCCc2ccccc2)on1 (centres undefined)	0	0	0	0	16.4µM	?
COc1ccccc1-c1nn2c(=O)cc(CN3CCN(C(=O)/C=C/c4ccccc4)CC3)nc2s1	-	0	-	0	?	23.1µM
Cc1ccc(CCNC(=O)CCn2nc(-c3ccc(Cl)cc3)ccc2=O)cc1	-	?	-	0	?	23µM
COc1ccc(C(=O)NC(=S)N2CCN(C)CC2)cc1Br	0	0	0	0	0	0
COc1ccc(Nc2nc(C)nc3c2oc2ccccc23)c(OC)c1	0	-	0	0	0	0
O=C(Nc1ccc(Oc2cccnc2)nc1)c1ccc(C(F)(F)F)cc1	?	-	0	0	?	15µM
COc1cccc(CNC(=O)Cc2c(C)c3ccc(OC)c(C)c3oc2=O)c1	-	0	-	0	0	0
Cc1cccc(Cc2cnc(NC(=O)C3=NCCN3)s2)c1	0	0	0	0	0	23µM
CCOc1cc(C)c(C(C)C)cc1S(=O)(=O)N1CC(C)OC(C)C1 (centres undefined)	0	0	0	0	?	?
CCOc1ccc(-c2cc3nc(C4CCN(C(=O)OC(C)(C)C)CC4)c(C(=O)O)cn3n2)cc1	0	?	0	0	?	?
CCOC(=O)C1CCN(CC(=O)Nc2cc(C)c3c(=O)oc4ccccc4c3n2)CC1	-	0	-	0	0	0
N#C/C(=C\c1ccc(N2CCOCC2)o1)C(=O)Nc1ccc(O)cc1	-55	-	?	0	?	29µM
COc1cc(C(=O)NCCCNc2nc3cc(C)c(C)cc3cc2C#N)cc(OC)c1OC	0	-	0	0	?	23µM
CC(CNC(=O)CC[C@H]1O[C@@H](n2cnc3c(NC(=O)c4ccccc4)ncnc32)[C@H](O)[C@@H]1O)c1ccccc1 (some centres undefined)	0	0	0	0	0	0
COc1ccc(Nc2nc(C)cc(-c3cc(-c4ccccc4)on3)n2)cc1	0	28µM	0	52	0	?
Cc1ccc(N2CCN(C(=O)c3cc(S(=O)(=O)N4CCCCC4)c[nH]3)CC2)c(C)c1	-	0	-	0	16µM	16µM
O=C(CN1CCN(c2ccccn2)CC1)Nc1cc(C(F)(F)F)ccc1Cl	0	0	0	0	?	18µM
COc1ccc2nc(SCC(=O)Nc3ccc(S(=O)(=O)N4CCCC4)cc3)c(C#N)cc2c1	0	0	0	0	9.2µM	?
CCSc1nc2c([nH]c3ccccc32)c(=O)n1-c1ccc(F)cc1	-	0	-	0	21µM	?
Nc1ccc2c(Cl)cc(Cl)cc2c1	0	0	0	0	0	0
C[C@@H]1CN([C@H](C)CO)C(=O)CCCn2nncc2CO[C@H]1CN(C)S(C)(=O)=O	0	0	0	0	0	?
